GBA mod: Glucocerebrosidase; Lysosomal acid glucosylceramidase (Homo sapiens), P04062; purified enzyme, resorufin glucoside fluorescence (screen aimed at inhibitors), 20 min; Potency, µM; 48,000 compounds, 1.1% hits; AID 360, 2006; in the data active = potency below about 15 µM; inconclusive = mostly about 16 µM to 33 µM;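 also: the screen sought inhibitors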
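Wild-type enzyme at 0.2 nM final in 50mM citric acid/KH2PO4, 10mM sodium taurocholate, 0.01% tween-20, pH 5.9, with resorufin beta-D-glucopyranoside at 30 uM final. Compounds titrated, 20 min at RT, red fluorescence read; AC50 from titration.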
PK Bst: Pyruvate Kinase; purified pyruvate kinase, luminescence ATP production; ribose 5-phosphate activator present at AC10; 51,000 compounds, 1.2% hits; Potency, µM; in the data active = potency below about 11 µM; inconclusive = mostly about 12 µM to 25 µM;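 the screen sought inhibitors and activators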
FLuc inh: qHTS Assay for Inhibitors of Firefly Luciferase | 72,000 compounds, 2.2% hits | AID 411, 2009 | Potency, µM (highest dose often 57.1 µM), actives largely listed as inhibitors | Luciferin 4-monooxygenase (Photinus pyralis), P08659 | purified firefly luciferase, luminescence, 8 min; active = well fitted inhibition curve with a large enough effect; inconclusive = small, poorly fitted or top-dose-only effect; also: nearly all actives have a fitted effect of over 40% in size
Target sequence (P08659 whole entry, looked up): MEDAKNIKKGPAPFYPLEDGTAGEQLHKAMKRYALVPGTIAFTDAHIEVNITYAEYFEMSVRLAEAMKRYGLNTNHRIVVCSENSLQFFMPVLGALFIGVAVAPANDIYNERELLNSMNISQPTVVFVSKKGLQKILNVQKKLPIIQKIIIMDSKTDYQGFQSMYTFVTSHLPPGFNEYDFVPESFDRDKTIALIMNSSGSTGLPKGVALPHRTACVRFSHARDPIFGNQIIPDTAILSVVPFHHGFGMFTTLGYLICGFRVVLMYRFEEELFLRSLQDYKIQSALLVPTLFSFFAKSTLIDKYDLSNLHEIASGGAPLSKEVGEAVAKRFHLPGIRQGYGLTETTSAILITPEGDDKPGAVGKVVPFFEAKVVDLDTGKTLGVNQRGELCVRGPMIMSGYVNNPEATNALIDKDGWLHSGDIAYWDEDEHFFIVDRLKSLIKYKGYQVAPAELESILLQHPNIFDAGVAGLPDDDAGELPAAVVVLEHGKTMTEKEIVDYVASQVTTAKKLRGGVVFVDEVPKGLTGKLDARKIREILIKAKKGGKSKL
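Compounds were tested as concentration series (qHTS) against purified P. pyralis luciferase with luciferin and 10 uM ATP in 50 mM imidazole pH 7.2, 50 mM KCl, 7 mM MgCl2, 0.01% Tween 20, 0.05% BSA. Luminescence was read after 8 min at ambient temperature.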
Of the large screens only hits and unclear results are named; the others gave an inactive call. Sampled rows, rich in hits. Any-hit rate of the full collection: about 3.2%.

O=C(Nc1cccc(Cl)c1)N(CCCN1CCOCC1)Cc1ccccc1F	GBA mod 11
CCNc1ncc2nc(-c3cccs3)c(=O)n(CCc3ccccc3)c2n1	none (no result: GBA mod, PK Bst)
CCCCCn1c(N)c(C#N)c2nc3ccccc3nc21	GBA mod 2.7
Cc1nnc(SCC2=C(C(=O)O)N3C(=O)[C@@H](NC(=O)Cn4cnnn4)[C@@H]3SC2)s1	none (no result: GBA mod, PK Bst)
Nc1c(C(=O)Nc2ccc3c(c2)OCCO3)nnn1CCc1ccccc1	FLuc inh 15.8µM (no result: GBA mod, PK Bst)
O=C1c2cc([N+](=O)[O-])ccc2-c2ccc3c4ccc5c6c(ccc(c7ccc1c2c73)c64)C(=O)c1cc([N+](=O)[O-])ccc1-5	none (no result: GBA mod, PK Bst)
CCC(=O)O[C@@]1(C(=O)CCl)[C@@H](C)C[C@@H]2[C@H]3CCC4=CC(=O)C=C[C@@]4(C)[C@]3(F)[C@@H](O)C[C@@]21C	none (no result: GBA mod, PK Bst)
COc1cccc(-c2cncnc2NCCc2cnc[nH]2)c1	none (no result: GBA mod, PK Bst)
O=C(N/N=C1/C[C@@H](O)[C@@H](O)[C@@H]2[C@@H]3C(=O)N(c4cccc(Oc5ccccc5)c4)C(=O)[C@H]3CC[C@@H]12)OCc1ccccc1	none (no result: GBA mod, PK Bst)
CCNc1ncc2nc(-c3cccs3)c(=O)n(CCC#N)c2n1	none (no result: GBA mod, PK Bst)
N#Cc1c(N)n(CCCN2CCOCC2)c2nc3ccccc3nc12	GBA mod inconclusive
COc1ccc(N(CC(=O)NC2CCCC2)C(=O)Cn2nnc(-c3ccc(C)cc3)n2)cc1OC	GBA mod 9.4
C/C(=N/Nc1ccc2ccccc2n1)c1ccccc1O	FLuc inh 1.26µM (no result: GBA mod, PK Bst)
COc1ccc(C)cc1NC(=O)CN(Cc1nnc(-c2ccc(Cl)cc2)o1)C1CCCC1	PK Bst 4.7
Cc1ccc(NC(=O)N2CCC(C(=O)NCc3ccccc3)CC2)cc1	none
O=C(O)CSc1ccc2ccccc2n1	none
O=c1c(-c2ccccc2)c(O)nc2ccccn12	none
CC1N/C(=C\C(=O)c2ccccc2)N(O)C1(C)C (stereo not drawn)	FLuc inh 13µM
O=C(O)/C=C\c1c2ccc(=O)c(O)c-2oc2c(O)c(O)ccc12	none (no result: GBA mod, PK Bst)
O=C(CN(CCCN1CCOCC1)C(=O)Cn1nnc(-c2ccc(F)cc2)n1)NC1CCCCC1	GBA mod 4
COc1cccc2sc(N3CCN(c4nc5ccccc5s4)CC3)nc12	none
O=C(Nc1ccccc1)N(CCCN1CCOCC1)Cc1ccccc1F	none (no result: GBA mod)
c1ccc(OCc2nc3ccccc3[nH]2)cc1	FLuc inh 25µM (no result: PK Bst)
N=C1CCC[C@@H]1C(=S)SCCC(N)=O	none (no result: GBA mod, PK Bst)
COc1cccc2sc(N(C)c3ccccc3)nc12	PK Bst 8.14, FLuc inh 7.94µM
CC1(Cc2cn(CCC#N)c3ccccc23)OCCO1	GBA mod 14
CN(C)CCCn1c2c3ccccc3ccc2c2oc(=O)c3ccccc3c21	none (no result: GBA mod, PK Bst)
O=C(CCCCCn1c(=S)[nH]c2cc3c(cc2c1=O)OCO3)N1CCN(C(=O)c2ccco2)CC1	GBA mod inconclusive
COCCn1nnnc1C(c1ccc(OC)c(OC)c1)N1CCN(c2nc3ccccc3s2)CC1 (stereo not drawn)	GBA mod 6
COc1ccc(N(CC(=O)NC2CCCC2)C(=O)Cn2nnc(-c3ccc(C)cc3)n2)cc1	GBA mod inconclusive
CCOc1ccc2nc(-c3ccc(OC)c(OC)c3)cc(C(=O)O)c2c1	none (no result: PK Bst)
Cc1occc1-c1nnc(SCc2cc(=O)n3cc(Br)ccc3n2)n1C	none
CS(=O)(=O)N1CCC[C@@]2(CCN(C(=O)Nc3cccc(F)c3)C2)C1	none (no result: GBA mod, PK Bst)
COc1ccc(C)cc1NC(=O)c1nnn(CCc2ccccc2)c1N	none (no result: GBA mod, PK Bst)
N#CCCn1cc(C(CC(=O)c2ccccc2)C(=O)O)c2ccccc21 (stereo not drawn)	none
O=C(CN(C(=O)CNS(=O)(=O)c1ccccc1)c1ccc2c(c1)OCCO2)NC1CCCCC1	GBA mod 12
O=C(CCCCCn1c(=S)[nH]c2cc3c(cc2c1=O)OCO3)N1CCN(C2CCCCC2)CC1	GBA mod 0.9
CN(C)S(=O)(=O)c1cccc(C(=O)NCCc2ccccc2)c1	FLuc inh 13µM
C[C@H](C[C@H](N)C(=O)O)C(=O)O	none (no result: GBA mod, PK Bst)
Cc1ccc(O)c(NC(=O)c2cccc(S(=O)(=O)N3CCCCC3)c2)c1	none
O=C(N=c1nc2ccccn2s1)c1ccccc1	PK Bst 1.1, FLuc inh 0.79µM
COc1ccc(O[C@H]2C=C[C@@H](c3ccccc3)O[C@@H]2CON=C(C)C)cc1	none (no result: GBA mod, PK Bst)
COc1ccc(C(c2nnnn2Cc2ccccc2)N2CCN(c3nc4ccccc4s3)CC2)cc1 (stereo not drawn)	none
O=C(CN(C(=O)CNS(=O)(=O)c1ccccc1)c1ccc2c(c1)OCCO2)NCc1ccco1	none (no result: GBA mod)
COc1cc(C(=O)Nc2nc3ccccc3[nH]2)cc(OC)c1OC	none (no result: PK Bst)
c1ccc([C@H](c2cccc3c2ccc2ccccc23)[C@H](c2ccccc2)c2cccc3c2ccc2ccccc23)cc1	none (no result: GBA mod, PK Bst)
COc1ccc(-c2nc3cnc(OC)nc3n(-c3ccc(OC)cc3)c2=O)cc1	none (no result: GBA mod, PK Bst)
CCOC(=O)N1CCN(C(=O)c2cc(-c3ccc(OCC)cc3)nc3ccccc23)CC1	PK Bst 1.06, FLuc inh 0.794µM
O=C(CN(CCN1CCOCC1)C(=O)Cn1nnc(-c2ccc(F)cc2)n1)NC1CCCCC1	none (no result: GBA mod)
